According to PubChem BioAssay (NCI):
About 83,000 compounds went through this panel and 20% of them were active in at least one assay; those are over-represented in the sample as a whole.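 Percent growth is the endpoint: 0 to 100 indicates growth inhibition (40 means 60% inhibition), 0 means no net growth, and negative values indicate cell death.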 Values without a mark were called inactive. Active and inactive are the calls of the source.

system: MOLT-4 leukemia; assay: NCI-60 one-dose screen, 48 h (100 = growth as untreated, 0 = no growth, -100 = all killed); details: 10 µM unless noted
Description: Growth inhibition of the MOLT-4 human tumor cell line is measured as a screen for anti-cancer activity. Cells are grown in 96 well plates and exposed to the test compound for 48 hours. Compounds are tested at a single concentration, which is 10^-5 M for most compounds. The reported endpoint is percent growth (GI% or GIPRCNT), where numbers from 0 - 100% represent growth inhibition, and numbers from -100% - 0 represent cell death. For example, a value of 40 represents 60% growth inhibition. A value of 0 means no net growth occurred over the course of the experiment. A value of -40 indicates 40% of cells at the beginning of the experiment died by the end of the experiment. A value of -100 means all cells are dead at the end of the experiment.
NCI-60 Human Tumor Cell Lines Screen was performed using the standard one-dose NCI protocol, which is described in more detail at https://dtp.cancer.gov/discovery_development/nci-60/default.htm.
Compounds with GIPRCNT values below 10 were considered active. Activity score was based on GIPRCNT using the following formula: […]
Score is 0 for GIPRCNT values of 100 or above, 50 for GIPRCNT values of 0, and 100 for GIPRCNT values of -100.

SMILES	growth
CCC(C)C1NC(=O)C(CCCCN)NC(=O)C(CCCCN)NC(=O)C(CC(C)C)NC(=O)C(CCCCN)NC(=O)C(C(C)CC)NC(=O)C(C(C)C)NC(=O)C(C(C)CC)NC(=O)C(CCCCN)NC(=O)C(CCCCN)NC(=O)C(C)NC(=O)C(CCCCN)NC(=O)C(CC(C)C)NC1=O (stereo not given)	22.2%
COC(=O)[C@H](Cc1cn(C)cn1)NC(=O)[C@@H](NC(=O)Nc1cc(C(F)(F)F)cc(C(F)(F)F)c1)C(C)(C)C	-25.7% [100 µM] (active)
CCn1cnc(C[C@H](NC(=O)[C@@H](NC(=O)Nc2cc(C(F)(F)F)cc(C(F)(F)F)c2)C(C)C)C(=O)OC)c1	-54.9% [100 µM] (active)
CC1(C)C(O)NC(Cl)=C(C#N)C1(C#N)C#N (stereo not given)	103%
CC(=O)Nc1nc(C)c(C(=O)NNC(=O)Nc2ccccc2)s1	115%
CCOC(=O)C(C)C(C)(O)c1ccccc1 (stereo not given)	95.4%
Cc1ccc(C(=O)Nc2ccc(CN3CCN(C)CC3)c(C(F)(F)F)c2)cc1C#Cc1cncc2ncccc12	-58.9% (active)
CC(C)(C)C(=O)OCOP(=O)(OCOC(=O)C(C)(C)C)C1CC(O)N(O)C1=O (stereo not given)	24.5%
c1cc(C2CCCCC2)ccc1OCCCCCCN1CCNCC1	-48.5% (active)
O=C1c2ccccc2CCc2ccccc21	111%
COc1ccc(/C=C(/C(=O)N2CCN(c3ccc(C)cc3)CC2)c2cc(OC)c(OC)c(OC)c2)cc1N	17.5%
Clc1ccc(N/N=C/c2ccccn2)nc1	5.02% (active)
O=C(Nc1cccc(Cn2c(=O)[nH]c3ccc(Oc4ncccn4)cc3c2=O)c1)c1cc(Cl)cc(Cl)c1	63.8%
NNC(=O)CNc1ccc2ccccc2c1	83.6%
Cn1cnc2nc[nH]c2c1=S	102%
COc1cc2ncnc(Nc3ccc4c(cnn4C(=O)Nc4ccccc4)c3)c2cc1OC	80.8%
Cc1ccnc2c(NC(C)CCCN)cc(O)c(O)c12 (stereo not given)	54.1%
COC(=O)/C=C1/CCCCC1(C)C(=O)OC (stereo not given)	99.6%
COCn1c(C(=O)OC)cc2oc(/C=C3/SC(=S)N(N)C3=O)cc21	68.6%
COC(=O)[C@H](Cc1cn(C)cn1)NC(=O)[C@H](Cc1c[nH]c2ccccc12)NC(=O)Nc1cc(C(F)(F)F)cc(C(F)(F)F)c1	-45.8% [100 µM] (active)

SMILES	growth
O=C1NCCN1/N=C/c1c(Cl)nc2n1CCS2	96.6%
O=S(=O)(O)CCI	120%
O=C1/C(=N\c2cc(=O)[nH]n2S(=O)(=O)c2ccccc2)Nc2ccccc21	102%
Cc1c(O)c(N=Nc2ccc(C(=O)O)c(O)c2)c2ccccc2c1O	76.6%
O=C(/C=C1\C(=O)N(Cc2ccc([N+](=O)[O-])cc2)c2ccccc21)c1ccc(OCCN2CCCC2)cc1	9.27% (active)
N/C(=N\O)c1ccncc1	114%
C#CCCCCCCC[C@@H]1OC(=O)[C@H]([C@@H](C)CC)NC(=O)[C@@H]([C@@H](C)CC)NC(=O)CC(=O)[C@@H]1C	87.2%
CC(=O)OC1CC2C3CCC4C[C@@H](NC(=O)C=C(C)C)CC[C@]4(C)C3CC[C@]2(C)[C@H]1C(C)N(C)C (stereo not given in full)	-31.9% (active)
C/C(CCC(=O)O)=N/Nc1ccc([N+](=O)[O-])cc1	37.3%
Oc1ccc(Br)cc1/C=N/NC(=S)NC12CC3CC(CC(C3)C1)C2	1.75% (active)
CCN(CC)CCCNc1c2ccc(Cl)cc2nc2ccc(OC)cc12	-20.8% (active)
CC(=O)OCC(=O)[C@@]1(O)[C@H](C)C[C@H]2[C@@H]3C=C(C)C4=Cc5c(cnn5-c5ccc(F)cc5)C[C@]4(C)[C@H]3[C@@H](O)C[C@@]21C	1.22% (active)
CC(=O)Oc1cc2ccccc2cc1C(C)C	109%
CCN(CC)C(=O)C1(C)CCCC2(C)c3cc(OC(C)=O)ccc3CCC12 (stereo not given)	64.1%
Nc1ncn([C@@H]2O[C@H](CO)[C@@H](O)C2(F)F)c(=O)n1	35.6%
Oc1ccc2ccccc2c1/C=N\Nc1ccccn1	5.28% (active)
COC(=O)c1c[n+]([O-])ccc1OC	-47.4% (active)
COc1ccc(Cn2cc3c(c2-c2ccccc2)CCc2cnoc2-3)cc1OC	35.9%
CCCCCCCCCCCCCCCCNC(=S)N/N=C/c1ccc(OC)cc1	106%
Nc1cc(N)c2nc(NCCc3ccc(Cl)c(Cl)c3)cnc2c1	-69.9% (active)
